# Results filed as inconclusive are left out. Some structures have more than one record in an assay (separate samples or runs), and their calls can disagree. Activity calls are given as the source filed them. The calls were made as follows: active = hit-call score of the fitted dose curve at least 0.9, where 1 is the maximum; inconclusive = response in the unintended direction; inactive = score below 0.9.
# Assays:
# [1] = target: rat Opioid Receptor, Non-selective Binding, Oprm1 (gene 25601) (UniProt P33535); test: NVS_GPCR_rOpiate_NonSelective: NovaScreen (NVS) G Protein-Coupled Receptor Assay for rat Opioid Receptor, Non-selective Binding (AID 2283318)
# In short: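 Rat forebrain membranes, cell-free radioligand binding with filter-based scintillation counting, read 1.5 h after dosing. Primary screen in duplicate at 25 uM; actives retested in concentration series. Loss of signal versus DMSO baseline scored.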
# [2] = target: Sodium channel protein type 1 subunit alpha (Rattus norvegicus) (UniProt P04774); test: NVS_IC_rNaCh_site2: NovaScreen (NVS) Ion Channel Assay for rat Sodium Channel, Site 2 (NaCh) (AID 2283322);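 also: hit means loss of radioligand binding signal relative to DMSO so AC50 marks displacement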
# In short: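 Membranes: rat forebrain. Format: competitive radioligand displacement, filter separation, scintillation readout, 1 h exposure. Primary screen in duplicate at 25 uM; actives retested in concentration series.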
# [3] = target: rat Thyrotropin Releasing Hormone Receptor (TRH), Trhr (gene 25570) (UniProt Q01717); test: NVS_GPCR_rTRH: NovaScreen (NVS) G Protein-Coupled Receptor Assay for rat Thyrotropin Releasing Hormone Receptor (TRH) (AID 2283329);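 also: hit means lower bound tracer signal versus DMSO baseline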
# In short: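 Rat forebrain membrane prep, radioligand displacement, filter scintillation readout at 4 h. Single conc 25 uM, duplicate; actives retested as concentration series. DMSO = negative control/baseline.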
# [4] = target: rat Neurokinin-3 Receptor (NK3), Tacr3 (gene 24808) (UniProt P16177); test: NVS_GPCR_rNK3: NovaScreen (NVS) G Protein-Coupled Receptor Assay for rat Neurokinin-3 Receptor (NK3) (AID 2283310)
# In short: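 Rat cortical membranes; radioligand binding with filtration and scintillation counting, 2 h after dosing. Primary screen in duplicate at 25 uM, then concentration-response up to 50 uM; loss of binding signal relative to DMSO.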
# [5] = target: rat Vasopressin 1 Receptor (V1), Avpr1a (gene 25107) (UniProt P30560); test: NVS_GPCR_rV1: NovaScreen (NVS) G Protein-Coupled Receptor Assay for rat Vasopressin 1 Receptor (V1) (AID 2283316)
# In short: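 Radioligand binding on rat liver membranes, 1.5 h incubation, filter-based scintillation counting. Single 25 uM screen in duplicate; chemicals meeting threshold (e.g. 30% inhibition) run in concentration-response up to 50 uM.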
# [6] = NVS_IC_rCaDHPRCh_L: NovaScreen (NVS) Ion Channel Assay for rat Calcium Channel, Type L, Dihydropyridine Site (CaDHPRCh_L) (AID 2283320)
# In short: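 Radioligand binding to dihydropyridine site on rat cortical membranes, filter-based scintillation counting, 1 h after dosing. Screened in duplicate at 25 uM; actives rerun in concentration-response up to 50 uM. Loss of signal versus DMSO baseline.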
# [7] = target: human Neonicotinoid receptor (NNR), CHRNA2 (gene 1135) (UniProt Q15822); test: NVS_LGIC_hNNR_NBungSens: NovaScreen (NVS) Ligand-Gated Ion Channel Assay for human Neonicotinoid receptor (NNR) (AID 2283313)
# In short: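 Radioligand displacement on human neuroblastoma membranes, 2 h, filter-based scintillation counting. Primary screen in duplicate at 25 uM; chemicals passing threshold (e.g. 30% inhibition) run singleton concentration-response to 50 uM; loss of binding fitted versus DMSO.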
# [8] = target: rat Neonicotinoid receptor (NNR), Chrna7 (gene 25302) (UniProt Q05941); test: NVS_LGIC_rNNR_BungSens: NovaScreen (NVS) Ligand-Gated Ion Channel Assay for rat Neonicotinoid receptor (NNR) (AID 2283315)
# In short: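 Radioligand displacement binding on rat cortical membranes, 2.5 h incubation, filtration and scintillation counting. Loss of specific binding fitted relative to DMSO.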
# [9] = target: rat Opioid Receptor, Non-selective Sodium (Na+) Binding, Oprm1 (gene 25601) (UniProt P33535); test: NVS_GPCR_rOpiate_NonSelectiveNa: NovaScreen (NVS) G Protein-Coupled Receptor Assay for rat Opioid Receptor, Non-selective Sodium (Na+) Binding (AID 2283311)
# In short: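 Rat forebrain membranes, radioligand displacement with filter scintillation counting, 1.5 h incubation. Screened in duplicate at 25 µM; hits then run in concentration-response up to 50 µM; loss of binding fitted versus DMSO.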
# [10] = target: rat Neurokinin-1 Receptor (NK1), Tacr1 (gene 24807) (UniProt P14600); test: NVS_GPCR_rNK1: NovaScreen (NVS) G Protein-Coupled Receptor Assay for rat Neurokinin-1 Receptor (NK1) (AID 2283309)
# In short: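 Rat submaxillary gland membranes; radioligand displacement read by filter-based scintillation counting after 1 h. Primary screen in duplicate at 25 uM; actives retested in concentration series; loss of binding fitted versus DMSO.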
# [11] = tested on: NCBI gene 24521; test: NVS_IC_rKATPCh: NovaScreen (NVS) Ion Channel Assay for rat Potassium Channel, ATP-Sensitive (KATPCh) (AID 2283319)
# In short: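 Rat cortical membranes; radioligand binding at ATP-sensitive K channel site, filter-based scintillation counting 2 h after dosing. Single-point duplicate screen at 25 uM, hits rerun in concentration-response up to 50 uM; loss of signal versus DMSO.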
# [12] = target: bovine Gamma-Aminobutyric Acid Type A Receptor BDZ, alpha 1 site (GABARa1), GABRA1 (gene 780973) (UniProt P08219); test: NVS_LGIC_bGABARa1: NovaScreen (NVS) Ligand-Gated Ion Channel Assay for bovine Gamma-Aminobutyric Acid Type A Receptor BDZ, alpha 1 site (GABARa1) (AID 2283321)
# In short: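 Radioligand competition binding on bovine cortical membranes, 0.75 h, filter-based scintillation counting. Primary single concentration 25 uM in duplicate; actives rerun in concentration-response to 50 uM max. Loss of signal fitted versus DMSO.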
# [13] = target: Voltage-dependent N-type calcium channel subunit alpha-1B (Rattus norvegicus) (UniProt Q02294); test: NVS_IC_rCaChN: NovaScreen (NVS) Ion Channel Assay for rat Calcium Channel, Type N (CaChN) (AID 2283317)
# [14] = target: rat Gamma-Aminobutyric Acid Type A Receptor, Non-Selective (GABAR-NonSelective), Gabra1 (gene 29705) (UniProt P62813); test: NVS_LGIC_rGABAR_NonSelective: NovaScreen (NVS) Ligand-Gated Ion Channel Assay for rat Gamma-Aminobutyric Acid Type A Receptor, Non-Selective (GABAR-NonSelective) (AID 2283326)
# In short: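 Radioligand displacement on rat whole-brain extract, 1 h, filter scintillation readout; signal loss fitted versus DMSO. Primary screen in duplicate at 25 uM; hits (e.g. ≥30% inhibition) retested in concentration-response up to 50 uM.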
# [15] = target: rat Glutamate, NMDA Agonist Site (GluNMDA), Grin1 (gene 24408) (UniProt P35439); test: NVS_LGIC_rGluNMDA_Agonist: NovaScreen (NVS) Ligand-Gated Ion Channel Assay for rat Glutamate, NMDA Agonist Site (GluNMDA) (AID 2283327)
# In short: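 Rat forebrain membranes, radioligand binding in the agonist-site protocol; 1 h after dosing; filter-based scintillation counting. Single-concentration duplicate screen at 25 uM, then concentration-response up to 50 uM for actives; gain-of-signal vs DMSO.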
# [16] = target: rat Oxytocin Receptor (OXT), Oxtr (gene 25342) (UniProt P70536); test: NVS_GPCR_rOXT: NovaScreen (NVS) G Protein-Coupled Receptor Assay for rat Oxytocin Receptor (OXT) (AID 2283330)
# In short: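 Radioligand displacement on rat uterine membranes, 1 h incubation, filter-based scintillation counting. Chemicals were screened in duplicate at 25 uM, and those passing threshold were retested in concentration-response up to 50 uM. Loss of binding was fitted versus DMSO.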
# Chain of rat Opioid Receptor, Non-selective Binding, Oprm1 (gene 25601) (P33535 whole entry, looked up): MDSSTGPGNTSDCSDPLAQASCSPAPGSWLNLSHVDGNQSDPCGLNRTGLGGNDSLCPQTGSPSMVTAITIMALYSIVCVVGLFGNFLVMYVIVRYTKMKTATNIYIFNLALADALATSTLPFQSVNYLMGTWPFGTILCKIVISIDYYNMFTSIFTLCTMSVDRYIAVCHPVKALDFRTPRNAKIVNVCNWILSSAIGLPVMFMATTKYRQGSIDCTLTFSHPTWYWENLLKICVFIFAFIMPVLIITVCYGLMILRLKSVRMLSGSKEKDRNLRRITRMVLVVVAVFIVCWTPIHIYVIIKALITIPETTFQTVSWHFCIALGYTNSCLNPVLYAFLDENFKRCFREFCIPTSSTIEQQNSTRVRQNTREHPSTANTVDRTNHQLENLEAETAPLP
# Chain of human Neonicotinoid receptor (NNR), CHRNA2 (gene 1135) (Q15822 whole entry, looked up): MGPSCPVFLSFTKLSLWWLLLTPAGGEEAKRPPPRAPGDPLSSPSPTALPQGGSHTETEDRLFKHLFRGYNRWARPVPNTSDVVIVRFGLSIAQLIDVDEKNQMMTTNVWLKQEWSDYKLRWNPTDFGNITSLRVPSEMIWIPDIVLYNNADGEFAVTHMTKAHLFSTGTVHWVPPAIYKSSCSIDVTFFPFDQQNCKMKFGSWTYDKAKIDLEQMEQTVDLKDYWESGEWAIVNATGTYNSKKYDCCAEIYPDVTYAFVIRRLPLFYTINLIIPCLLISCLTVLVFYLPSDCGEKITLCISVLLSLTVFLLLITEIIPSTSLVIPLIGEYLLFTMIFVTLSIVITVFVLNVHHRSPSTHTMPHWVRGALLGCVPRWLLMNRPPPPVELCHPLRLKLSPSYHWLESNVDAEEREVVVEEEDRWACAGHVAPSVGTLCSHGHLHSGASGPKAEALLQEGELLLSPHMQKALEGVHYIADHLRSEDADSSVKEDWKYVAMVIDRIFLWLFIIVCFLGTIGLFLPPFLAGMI
# Chain of rat Neurokinin-1 Receptor (NK1), Tacr1 (gene 24807) (P14600 whole entry, looked up): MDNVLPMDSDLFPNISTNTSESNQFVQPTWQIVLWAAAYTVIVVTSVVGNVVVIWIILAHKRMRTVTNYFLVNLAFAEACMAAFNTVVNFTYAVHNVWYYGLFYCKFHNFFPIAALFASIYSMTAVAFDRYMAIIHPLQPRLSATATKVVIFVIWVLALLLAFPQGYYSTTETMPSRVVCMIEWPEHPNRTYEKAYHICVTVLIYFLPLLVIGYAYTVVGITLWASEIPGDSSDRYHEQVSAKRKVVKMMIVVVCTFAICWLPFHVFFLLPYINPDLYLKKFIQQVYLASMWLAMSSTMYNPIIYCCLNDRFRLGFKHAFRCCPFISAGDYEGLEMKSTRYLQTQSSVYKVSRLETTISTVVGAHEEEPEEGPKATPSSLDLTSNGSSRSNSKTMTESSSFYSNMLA
# Chain of rat Thyrotropin Releasing Hormone Receptor (TRH), Trhr (gene 25570) (Q01717 whole entry, looked up): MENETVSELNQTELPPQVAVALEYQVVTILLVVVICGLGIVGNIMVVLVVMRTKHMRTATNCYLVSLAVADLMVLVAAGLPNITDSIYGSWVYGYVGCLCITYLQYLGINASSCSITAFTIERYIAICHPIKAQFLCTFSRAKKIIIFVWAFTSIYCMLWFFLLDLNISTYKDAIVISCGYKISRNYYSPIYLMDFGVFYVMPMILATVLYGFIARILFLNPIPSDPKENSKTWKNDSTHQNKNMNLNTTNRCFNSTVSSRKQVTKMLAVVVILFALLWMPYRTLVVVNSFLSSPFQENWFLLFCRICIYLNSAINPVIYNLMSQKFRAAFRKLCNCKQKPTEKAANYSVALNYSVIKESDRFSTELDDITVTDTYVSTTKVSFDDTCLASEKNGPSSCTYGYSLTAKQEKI
# Chain of rat Gamma-Aminobutyric Acid Type A Receptor, Non-Selective (GABAR-NonSelective), Gabra1 (gene 29705) (P62813 whole entry, looked up): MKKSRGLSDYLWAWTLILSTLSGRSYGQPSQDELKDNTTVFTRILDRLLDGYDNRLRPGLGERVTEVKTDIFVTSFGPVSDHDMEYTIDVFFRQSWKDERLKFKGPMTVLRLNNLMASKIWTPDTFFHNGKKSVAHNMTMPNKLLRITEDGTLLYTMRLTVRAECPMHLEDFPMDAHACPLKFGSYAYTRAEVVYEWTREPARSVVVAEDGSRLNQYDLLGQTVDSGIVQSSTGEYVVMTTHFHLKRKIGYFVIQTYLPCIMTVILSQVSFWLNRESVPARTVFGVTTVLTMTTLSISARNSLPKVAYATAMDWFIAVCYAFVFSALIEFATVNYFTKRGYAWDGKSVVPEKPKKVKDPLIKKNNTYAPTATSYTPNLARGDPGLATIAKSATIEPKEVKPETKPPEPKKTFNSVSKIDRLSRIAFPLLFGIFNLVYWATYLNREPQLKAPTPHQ
# Chain of rat Oxytocin Receptor (OXT), Oxtr (gene 25342) (P70536 whole entry, looked up): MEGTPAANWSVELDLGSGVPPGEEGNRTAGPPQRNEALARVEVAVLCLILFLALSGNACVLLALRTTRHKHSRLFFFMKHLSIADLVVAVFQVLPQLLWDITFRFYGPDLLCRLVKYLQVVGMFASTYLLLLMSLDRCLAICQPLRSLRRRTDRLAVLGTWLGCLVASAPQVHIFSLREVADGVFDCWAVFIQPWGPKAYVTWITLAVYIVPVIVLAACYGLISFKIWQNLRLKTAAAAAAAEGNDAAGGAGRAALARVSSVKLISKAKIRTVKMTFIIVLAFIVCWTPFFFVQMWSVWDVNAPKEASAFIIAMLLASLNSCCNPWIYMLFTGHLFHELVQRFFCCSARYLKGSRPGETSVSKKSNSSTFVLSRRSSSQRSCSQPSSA
# Chain of rat Vasopressin 1 Receptor (V1), Avpr1a (gene 25107) (P30560 whole entry, looked up): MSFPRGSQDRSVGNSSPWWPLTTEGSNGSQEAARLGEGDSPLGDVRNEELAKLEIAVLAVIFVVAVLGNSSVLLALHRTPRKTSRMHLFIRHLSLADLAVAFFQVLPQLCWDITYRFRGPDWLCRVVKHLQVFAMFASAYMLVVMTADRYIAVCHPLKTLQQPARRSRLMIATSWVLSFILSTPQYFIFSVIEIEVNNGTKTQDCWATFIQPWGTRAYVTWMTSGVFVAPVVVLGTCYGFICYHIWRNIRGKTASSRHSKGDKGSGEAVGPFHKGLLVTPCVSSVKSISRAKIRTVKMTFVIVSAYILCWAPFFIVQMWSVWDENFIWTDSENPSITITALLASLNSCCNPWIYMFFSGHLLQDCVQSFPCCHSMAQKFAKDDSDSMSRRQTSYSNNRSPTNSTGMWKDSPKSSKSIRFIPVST
# Chain of rat Neurokinin-3 Receptor (NK3), Tacr3 (gene 24808) (P16177 whole entry, looked up): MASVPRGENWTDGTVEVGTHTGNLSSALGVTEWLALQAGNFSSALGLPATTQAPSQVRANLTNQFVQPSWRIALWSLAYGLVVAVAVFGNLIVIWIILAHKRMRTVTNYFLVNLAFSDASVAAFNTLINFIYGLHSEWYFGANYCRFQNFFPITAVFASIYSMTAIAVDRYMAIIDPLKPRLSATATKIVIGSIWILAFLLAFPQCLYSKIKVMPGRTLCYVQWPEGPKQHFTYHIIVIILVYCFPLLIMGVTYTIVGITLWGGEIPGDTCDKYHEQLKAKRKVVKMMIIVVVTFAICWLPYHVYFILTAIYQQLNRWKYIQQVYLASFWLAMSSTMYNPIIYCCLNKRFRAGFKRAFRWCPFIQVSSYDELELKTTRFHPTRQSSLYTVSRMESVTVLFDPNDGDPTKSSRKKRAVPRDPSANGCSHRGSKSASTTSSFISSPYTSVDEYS
# Chain of bovine Gamma-Aminobutyric Acid Type A Receptor BDZ, alpha 1 site (GABARa1), GABRA1 (gene 780973) (P08219 whole entry, looked up): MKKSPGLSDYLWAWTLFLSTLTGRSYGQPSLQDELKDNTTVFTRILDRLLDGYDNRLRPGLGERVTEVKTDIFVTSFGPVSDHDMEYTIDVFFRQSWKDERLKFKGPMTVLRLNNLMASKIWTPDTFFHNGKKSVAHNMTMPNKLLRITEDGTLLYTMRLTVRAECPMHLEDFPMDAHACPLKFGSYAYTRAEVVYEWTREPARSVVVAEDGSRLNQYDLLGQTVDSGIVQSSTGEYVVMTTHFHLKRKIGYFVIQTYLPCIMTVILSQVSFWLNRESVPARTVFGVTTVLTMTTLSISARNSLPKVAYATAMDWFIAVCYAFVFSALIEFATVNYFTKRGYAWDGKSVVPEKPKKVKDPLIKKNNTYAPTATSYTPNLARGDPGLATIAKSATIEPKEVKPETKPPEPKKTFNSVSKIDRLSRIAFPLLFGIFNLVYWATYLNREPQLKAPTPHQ
# Chain of rat Opioid Receptor, Non-selective Sodium (Na+) Binding, Oprm1 (gene 25601) (P33535 whole entry, looked up): as the sequence (P33535 whole entry, looked up) above
# Chain of rat Neonicotinoid receptor (NNR), Chrna7 (gene 25302) (Q05941 whole entry, looked up): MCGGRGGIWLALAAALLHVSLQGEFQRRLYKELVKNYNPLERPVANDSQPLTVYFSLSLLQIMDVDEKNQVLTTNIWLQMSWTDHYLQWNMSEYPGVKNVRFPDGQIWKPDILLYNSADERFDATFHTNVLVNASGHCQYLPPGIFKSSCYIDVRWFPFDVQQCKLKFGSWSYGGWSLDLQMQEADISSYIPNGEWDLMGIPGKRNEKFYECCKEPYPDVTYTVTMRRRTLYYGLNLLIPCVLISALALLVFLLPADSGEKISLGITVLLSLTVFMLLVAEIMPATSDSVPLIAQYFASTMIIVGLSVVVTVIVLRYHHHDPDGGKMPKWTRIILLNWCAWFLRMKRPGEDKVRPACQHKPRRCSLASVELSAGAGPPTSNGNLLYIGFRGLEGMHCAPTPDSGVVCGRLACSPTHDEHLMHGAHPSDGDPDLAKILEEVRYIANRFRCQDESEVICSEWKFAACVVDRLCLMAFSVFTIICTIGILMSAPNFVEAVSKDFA
structure (smiles),measurement,setting,value
CCN(CC)C(=O)C(C)Oc1cccc2ccccc12 (stereo not drawn),outcome,[1],inactive
same,outcome,[2],inactive
same,AC50,[3],42.2 µM (active)
same,outcome,[3],inactive
CCCCC(C#N)(Cn1cncn1)c1ccc(Cl)cc1 (stereo not drawn),outcome,[4],inactive
same,AC50,[5],1.98 µM (active)
same,outcome,[6],inactive
same,AC50,[2],25 µM (active)
CN/C(=N\[N+](=O)[O-])NCc1cnc(Cl)s1,AC50,[7],10.1 µM (active)
same,AC50,[8],25 µM (active)
CCCC(=NOCC)C1=C(O)CC(CC(C)SCC)CC1=O (stereo not drawn),outcome,[1],inactive
Cc1ccc(N=CN(C)C=Nc2ccc(C)cc2C)c(C)c1,outcome,[7],inactive
COCC(C)N(C(=O)CCl)c1c(C)csc1C (stereo not drawn),AC50,[9],16 µM (active)
same,outcome,[1],inactive
CCNP(=S)(OC)O/C(C)=C/C(=O)OC(C)C (stereo not drawn),outcome,[10],inactive
COP(=O)(OC)O/C(C)=C/C(=O)N(C)C,outcome,[11],inactive
same,outcome,[12],inactive
Cc1cc(C)nc(Nc2ccccc2)n1,outcome,[10],inactive
same,outcome,[2],inactive
N#Cc1c[nH]cc1-c1cccc2c1OC(F)(F)O2,outcome,[13],inactive
same,outcome,[2],inactive
CC1(C)C(C=C(Cl)Cl)C1C(=O)OC(C#N)c1cccc(Oc2ccccc2)c1 (stereo not drawn),AC50,[7],25 µM (active)
same,AC50,[6],9.51 µM (active)
COC(=O)NS(=O)(=O)c1ccc(N)cc1,outcome,[14],inactive
COC(=O)c1c(C(F)F)nc(C(F)(F)F)c(C2=NCCS2)c1CC(C)C,outcome,[14],inactive
CN=C=S,outcome,[15],inactive
O=P(O)(O)CCCl,outcome,[16],inactive
CC(C)NC(=O)N1CC(=O)N(c2cc(Cl)cc(Cl)c2)C1=O,outcome,[16],inactive

# — PubChem BioAssay (EPA / NIEHS)
